Reference: PubChem BioAssay (Tox21)
Inconclusive results are not listed. Entries that show only a call come without a potency. Values without a mark were called inactive. The source made the active and inactive calls. The call rests on the fitted dose curve; in most records, active means well fitted curve in the direction sought with a large enough effect in the repeat runs; inconclusive means weak or mixed curves; inactive means no such curve, though single readings can be large; an effect the other way counts as inactive or inconclusive. Positions of bridges follow the written chain, without caps; N, C: chain ends. Non-standard residues stand in square brackets, D forms with d. Residues, ends and D or L forms follow the SMILES beside them. *: point of attachment. Dab(CH2SO3H) = N[C@@H](CCNCS(=O)(=O)O)C(=O)O; X3 = CC[C@@H](C)CCCCC(=O)*; Dab = NCC[C@H](N)C(=O)O

Legend:
[1] = biological target: Nuclear receptor subfamily 1 group I member 2 (Rattus norvegicus) (UniProt Q9R1A7); assay: Rat pregnane X receptor (rPXR) activation by small molecules, qHTS assay (AID 1346983); conditions: rPXR luciferase reporter cells, One-Glo luminescence, 24 h; max activation: stronger effect = higher value; further: nearly all actives have a fitted effect of over 20% in size
Chain of Nuclear receptor subfamily 1 group I member 2 (Rattus norvegicus) (Q9R1A7 whole entry, looked up): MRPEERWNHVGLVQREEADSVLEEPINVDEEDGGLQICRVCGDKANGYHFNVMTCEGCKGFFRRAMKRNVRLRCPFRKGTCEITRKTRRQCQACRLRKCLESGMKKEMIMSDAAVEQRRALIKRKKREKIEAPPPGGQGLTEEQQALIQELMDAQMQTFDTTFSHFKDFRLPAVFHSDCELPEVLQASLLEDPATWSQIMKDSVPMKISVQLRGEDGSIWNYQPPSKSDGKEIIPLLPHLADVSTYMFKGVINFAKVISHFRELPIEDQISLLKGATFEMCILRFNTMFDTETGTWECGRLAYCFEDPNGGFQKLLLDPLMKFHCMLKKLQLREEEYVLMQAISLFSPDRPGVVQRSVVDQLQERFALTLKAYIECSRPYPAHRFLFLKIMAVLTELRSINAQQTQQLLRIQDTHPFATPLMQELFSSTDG
Procedure, shortened: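 Luminescent readout (One-Glo luciferase, 30 min room temperature) followed 24 hr compound treatment at 37 C of rPXR cells plated 2,000 per well and preincubated 5hr; qHTS format with compounds delivered in DMSO.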

[2] = biological target: Nuclear receptor subfamily 1 group I member 2 (Homo sapiens) (UniProt O75469); assay: CYP3A4 induction through human pregnane X receptor (PXR) by small molecules, qHTS assay (AID 1346984); further: nearly all actives have a fitted effect of over 40% in size
Procedure, shortened: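 qHTS, concentration-response format: HepG2 DPX-2 line, PXR/CYP3A4-luc. Exposure 24 h, 37C. Substrate Luciferin-IPA 3uM final, 3 h. Detection One-Glo, 30 min RT.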

[3] = biological target: Nuclear receptor subfamily 1 group I member 2 (Homo sapiens) (UniProt O75469); assay: Human pregnane X receptor (PXR) activation by small molecules, qHTS assay (AID 1346985); further: nearly all actives have a fitted effect of over 40% in size
Procedure, shortened: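 DPX-2 cells (HepG2 co-transfected with a PXR response element and a CYP3A4-promoter luciferase construct) were seeded at 2,000 per well, rested 5 hr at 37C, then exposed to DMSO-dissolved compounds for 24 hr. Activation was read as luciferase luminescence.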

[4] = biological target: Cytochrome P450 2C19 (Homo sapiens) (UniProt P33261); assay: Cytochrome P450 Family 2 Subfamily C Member 19 (CYP2C19) small molecule antagonists: luciferase reporter qHTS assay (AID 1671197); further: potency means the concentration at half of the fitted maximal effect; nearly all actives have a fitted effect of over 65% in size
Chain of Cytochrome P450 2C19 (Homo sapiens) (P33261 whole entry, looked up): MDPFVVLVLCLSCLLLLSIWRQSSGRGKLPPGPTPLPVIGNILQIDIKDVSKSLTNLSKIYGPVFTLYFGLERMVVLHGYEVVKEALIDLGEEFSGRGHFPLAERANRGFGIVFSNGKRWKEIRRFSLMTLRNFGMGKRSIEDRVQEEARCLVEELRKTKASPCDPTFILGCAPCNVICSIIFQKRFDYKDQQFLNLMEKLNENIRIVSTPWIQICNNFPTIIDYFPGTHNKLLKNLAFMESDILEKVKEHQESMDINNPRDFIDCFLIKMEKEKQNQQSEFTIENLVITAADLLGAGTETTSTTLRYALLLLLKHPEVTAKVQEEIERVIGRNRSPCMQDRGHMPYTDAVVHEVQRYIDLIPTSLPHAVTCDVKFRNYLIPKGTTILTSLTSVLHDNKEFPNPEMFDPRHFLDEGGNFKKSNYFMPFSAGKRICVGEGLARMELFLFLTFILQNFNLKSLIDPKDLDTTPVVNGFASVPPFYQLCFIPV
Procedure, shortened: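 Light output is proportional to CYP2C19 activity: proluciferin substrate is converted to luciferin, then detected by a luciferin detection reagent that also stops the 1 h, 37C NADPH-driven reaction. Ketoconazole serves as positive control.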

SMILES	max activation [1]	Potency [2]	Potency [3]	Potency [4]
NCC(O)CC(=O)O (stereo unspecified)	-2.62%	inactive	inactive	
C=C1[C@H](CO)[C@@H](O)C[C@@H]1n1cnc2c(=O)[nH]c(N)nc21	-2.99%	inactive	inactive	
C=CC1=C(C(=O)O)N2C(=O)[C@@H](NC(=O)/C(=N/OCC(=O)O)c3csc(N)n3)[C@H]2SC1 (stereo in doubt)	-1.86%	inactive	inactive	
c1ccc(-n2cnnn2)cc1	-5.33%	inactive	inactive	
C=C1C(=C/C=C2\CCC[C@]3(C)[C@@H]([C@H](C)CCCC(C)C)CC[C@@H]23)C[C@@H](O)C[C@@H]1O	-2.56%	inactive	inactive	
CC[C@@]1([C@@H]2O[C@@H]([C@H]3O[C@@](O)(CO)[C@H](C)C[C@@H]3C)C[C@@H]2C)CC[C@H]([C@]2(C)CC[C@]3(C[C@H](O)[C@@H](C)[C@@H]([C@@H](C)[C@@H](OC)[C@H](C)C(=O)O)O3)O2)O1 (stereo in doubt)	-15.4%	inactive	inactive	
C[C@@H]1C(=O)NC2=Nc3cccc(Cl)c3CN21	3.73%	inactive	inactive	
C=CCN1C(=O)C(CC(C)C)NC1=S (stereo unspecified)	12.3%	inactive	inactive	
CCCC(CCC)C(=O)OC1C[C@H]2CC[C@@H](C1)[N+]2(C)C (stereo partly specified)	-0.777%	inactive	inactive	
N=C(N)n1cccn1	-4.29%	inactive	inactive	
COC1[C@@H](O[C@@H]2O[C@H](C)[C@@H](O[C@H]3C[C@@](C)(O)[C@H](OC(=O)CC(C)C)[C@H](C)O3)[C@H](N(C)C)[C@H]2O)[C@@H](CC=O)C[C@@H](C)[C@@H](O)/C=C/C=C/C[C@@H](C)OC(=O)C[C@H]1OC(C)=O (stereo partly specified)	-1.32%	inactive	inactive	
CC[C@@H](C)CCCCC(=O)N[C@@H](CCNCS(=O)(=O)O)C(=O)N[C@H](C(=O)N[C@@H](CCNCS(=O)(=O)O)C(=O)N[C@H]1CCNC(=O)[C@H]([C@@H](C)O)NC(=O)[C@H](CCNCS(=O)(=O)O)NC(=O)[C@H](CCNCS(=O)(=O)O)NC(=O)[C@H](CC(C)C)NC(=O)[C@@H](CC(C)C)NC(=O)[C@H](CCNCS(=O)(=O)O)NC1=O)[C@@H](C)O (X3-[Dab(CH2SO3H)]T[Dab(CH2SO3H)][Dab][Dab(CH2SO3H)][dL]L[Dab(CH2SO3H)][Dab(CH2SO3H)]T; lactam 4-C)	-6.38%	inactive	inactive	
CCCCCCCCCCCCCCCCCCOCC(COP(=O)([O-])OCC[N+](C)(C)C)OC (stereo unspecified)	-1.53%	inactive	inactive	
CC/C=C\C/C=C\C/C=C\CCCCCCCC(=O)OC				56.4 µM (active)
COc1cccc(-c2ccc(/C=C\CN3CCCCCC3)cc2Cl)c1				44.6 µM (active)
